{
  "source": "PubChem BioAssay (NCI)",
  "note": "Where “and” joins values, the source holds several entries; their conditions need not be identical. Equal entries are not always repeated. About 79,000 compounds went through this panel and 15% of them were active in at least one assay; those are over-represented in the sample as a whole. More than one record can exist for a structure, and the calls need not agree. Calls of active or inactive are those of the source. No stated cut-off is given here; in the data, active means growth inhibition above about 70%; inactive means the rest.",
  "data": [
    {"experiment": "NCI Yeast Anticancer Drug Screen. Data for the mec2-1 strain (AID 157)", "conditions": "S. cerevisiae mec2-1 strain, at 50.0 µM, stronger effect = higher value", "summary_of_the_method": "(§1)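 Test agents were screened against the mec2-1 yeast strain, with defined DNA repair or cell cycle alteration. Growth was scored as inhibition against vehicle-only controls.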", "values": [
      {"smiles": "CC(O)CN1C(=O)c2cccc3cc([N+](=O)[O-])cc(c23)C1=O", "note": "(configuration not stated)", "growth inhibition": "67.4% (inactive)"},
      {"smiles": "Cc1cc(SC#N)ccc1O", "growth inhibition": "90% (active) and 87.1% (active)"},
      {"smiles": "Cn1c(COc2ccc(/C=N/NC(=O)CCC(=O)N/N=C/c3ccc(OCc4c[n+]5ccccc5n4C)cc3)cc2)c[n+]2ccccc12", "growth inhibition": "32.1% (inactive)"},
      {"smiles": "COC1=C(N=[N+]=[N-])C(=O)c2ncccc2C1=O", "growth inhibition": "85.5% (active)"},
      {"smiles": "CCN(CC)c1ccc(N=Nc2cc(S(=O)(=O)O)ccc2O)c(O)c1", "growth inhibition": "-14.1% (inactive)"},
      {"smiles": "O=C1C(C(O)(C(F)(F)F)C(F)(F)F)CCC1C(O)(C(F)(F)F)C(F)(F)F", "note": "(configuration not stated)", "growth inhibition": "42.6% (inactive)"},
      {"smiles": "CN(C)CCNC(=O)c1cccc2nc3c(ccc4ccccc43)nc12", "growth inhibition": "73.8% (active)"},
      {"smiles": "O=S(=O)(CCC[C@H]1[C@@H](CCOCc2ccccc2)C2CCCN1O2)c1ccccc1", "note": "(some centres not stated)", "growth inhibition": "-19.2% (inactive)"},
      {"smiles": "CCC(C)/C(C)=N/NC(N)=O", "note": "(configuration not stated)", "growth inhibition": "18.1% (inactive)"},
      {"smiles": "Nc1c([N+](=O)[O-])cc2c3c(cccc13)CC2", "growth inhibition": "27.9% (inactive)"},
      {"smiles": "CC1=Cc2ccc(C)cc2C(=O)C1=O", "growth inhibition": "99.4% (active)"},
      {"smiles": "C=Cc1c(C)c(O)cc2c1-c1ccc(O)c(C)c1CC2", "growth inhibition": "-52.2% (inactive)"},
      {"smiles": "NCC(O)CSCc1ccc(Cl)cc1", "note": "(configuration not stated)", "growth inhibition": "25.1% (inactive)"},
      {"smiles": "C[n+]1c(-c2ccc(NC(=O)c3ccc(C(=O)Nc4ccc(-c5cn6ccccc6[n+]5C)cc4)cc3)cc2)cn2ccccc21", "growth inhibition": "56.5% (inactive)"},
      {"smiles": "Nc1ccccc1SSc1ccccc1N", "growth inhibition": "99.5% (active) and 99.1% (active)"},
      {"smiles": "CCCCCCCCCCCC[N+](C)(C)C", "growth inhibition": "53.3% (inactive) and 89.5% (active) and 92.2% (active)"},
      {"smiles": "CNC(=O)OCc1c(COC(=O)NC)c(C)n(-c2ccc(Cl)c(Cl)c2)c1C", "growth inhibition": "90.8% (active)"},
      {"smiles": "[O-]c1c2cc(-[n+]3c(-c4ccccc4)cc(-c4ccccc4)cc3-c3ccccc3)cc1COCCOCCOCCOCCOC2", "growth inhibition": "33% (inactive)"},
      {"smiles": "C[Si](C)(C)Cc1ccccc1C(=O)O", "growth inhibition": "97% (active)"}
    ]},
    {"experiment": "NCI Yeast Anticancer Drug Screen. Data for the mec2-1 strain (AID 157)", "conditions": "S. cerevisiae mec2-1 strain, at 100.0 µM, stronger effect = higher value", "summary_of_the_method": "as §1", "values": [
      {"smiles": "COc1ccc(/C=C2\\CCc3ccccc3C2=O)cc1OC", "growth inhibition": "90% (active)"},
      {"smiles": "O=Cc1ccccc1B(O)O", "growth inhibition": "100% (active)"},
      {"smiles": "CC(=O)CC[N+](C)(C)C", "growth inhibition": "4% (inactive)"},
      {"smiles": "O=C(O)[C@H]1[C@@H](C2CCCCC2)O[C@@H](C2CCCCC2)O[C@H]1C(F)(F)F", "growth inhibition": "5% (inactive)"},
      {"smiles": "CN(NC(=O)/C(=C/C=C/c1ccccc1)NC(=O)c1ccccc1)C1=C(Cl)C(=O)[N+](c2ccccc2)=CC1", "growth inhibition": "49% (inactive)"},
      {"smiles": "CCCCOc1ccc(Nc2c3ccccc3nc3ccccc23)cc1", "growth inhibition": "73% (active)"},
      {"smiles": "N#C/C(=C1C=C/C(=N\\O)C(Cl)=C\\1)c1ccccc1", "growth inhibition": "14% (inactive)"},
      {"smiles": "COc1ccc(C(=O)OCCc2ccccc2)cc1", "growth inhibition": "-5% (inactive)"},
      {"smiles": "Cc1c2ccncc2c(C)c2c1oc1ccccc12", "growth inhibition": "98% (active)"},
      {"smiles": "CCCC#CCOC(=O)c1cc([N+](=O)[O-])cc([N+](=O)[O-])c1", "growth inhibition": "99% (active)"},
      {"smiles": "Nc1nc(Nc2ccccc2)nc(Nc2ccccc2)n1", "growth inhibition": "81% (active)"},
      {"smiles": "COc1ccc(/C=C2\\S/C(=N/Nc3nc(-c4ccccc4)cs3)NC2=O)cc1OC", "growth inhibition": "94% (active)"},
      {"smiles": "CC(O)CN1C(=O)c2cccc3cc([N+](=O)[O-])cc(c23)C1=O", "note": "(configuration not stated)", "growth inhibition": "42% (inactive)"},
      {"smiles": "Cn1c(COc2ccc(/C=N/NC(=O)CCC(=O)N/N=C/c3ccc(OCc4c[n+]5ccccc5n4C)cc3)cc2)c[n+]2ccccc12", "growth inhibition": "96% (active)"},
      {"smiles": "COC1=C(N=[N+]=[N-])C(=O)c2ncccc2C1=O", "growth inhibition": "96% (active)"},
      {"smiles": "CCN(CC)c1ccc(N=Nc2cc(S(=O)(=O)O)ccc2O)c(O)c1", "growth inhibition": "22% (inactive)"},
      {"smiles": "O=C1C(C(O)(C(F)(F)F)C(F)(F)F)CCC1C(O)(C(F)(F)F)C(F)(F)F", "note": "(configuration not stated)", "growth inhibition": "32% (inactive)"},
      {"smiles": "CN(C)CCNC(=O)c1cccc2nc3c(ccc4ccccc43)nc12", "growth inhibition": "94% (active)"},
      {"smiles": "O=S(=O)(CCC[C@H]1[C@@H](CCOCc2ccccc2)C2CCCN1O2)c1ccccc1", "note": "(some centres not stated)", "growth inhibition": "27% (inactive)"},
      {"smiles": "CCC(C)/C(C)=N/NC(N)=O", "note": "(configuration not stated)", "growth inhibition": "1% (inactive)"},
      {"smiles": "Nc1c([N+](=O)[O-])cc2c3c(cccc13)CC2", "growth inhibition": "29% (inactive)"},
      {"smiles": "CC1=Cc2ccc(C)cc2C(=O)C1=O", "growth inhibition": "99% (active)"},
      {"smiles": "C=Cc1c(C)c(O)cc2c1-c1ccc(O)c(C)c1CC2", "growth inhibition": "98% (active)"},
      {"smiles": "NCC(O)CSCc1ccc(Cl)cc1", "note": "(configuration not stated)", "growth inhibition": "3% (inactive)"},
      {"smiles": "C[n+]1c(-c2ccc(NC(=O)c3ccc(C(=O)Nc4ccc(-c5cn6ccccc6[n+]5C)cc4)cc3)cc2)cn2ccccc21", "growth inhibition": "96% (active)"},
      {"smiles": "CNC(=O)OCc1c(COC(=O)NC)c(C)n(-c2ccc(Cl)c(Cl)c2)c1C", "growth inhibition": "99% (active)"},
      {"smiles": "[O-]c1c2cc(-[n+]3c(-c4ccccc4)cc(-c4ccccc4)cc3-c3ccccc3)cc1COCCOCCOCCOCCOC2", "growth inhibition": "77% (active)"},
      {"smiles": "C[Si](C)(C)Cc1ccccc1C(=O)O", "growth inhibition": "98% (active)"}
    ]},
    {"experiment": "NCI Yeast Anticancer Drug Screen. Data for the rad14 strain (AID 159);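 further: 0% = growth of vehicle-treated control cultures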", "conditions": "S. cerevisiae rad14 strain growth inhibition; at 1.2 µM; stronger effect = higher value", "summary_of_the_method": "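DNA repair-defective yeast, compound-exposed; % growth inhibition derived by comparison with vehicle-treated controls.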", "values": [
      {"smiles": "COc1ccc(/C=C2\\CCc3ccccc3C2=O)cc1OC", "growth inhibition": "-16% (inactive)"},
      {"smiles": "O=Cc1ccccc1B(O)O", "growth inhibition": "3% (inactive)"},
      {"smiles": "O=C(O)[C@H]1[C@@H](C2CCCCC2)O[C@@H](C2CCCCC2)O[C@H]1C(F)(F)F", "growth inhibition": "-1% (inactive)"},
      {"smiles": "CN(NC(=O)/C(=C/C=C/c1ccccc1)NC(=O)c1ccccc1)C1=C(Cl)C(=O)[N+](c2ccccc2)=CC1", "growth inhibition": "-1% (inactive)"},
      {"smiles": "CCCCOc1ccc(Nc2c3ccccc3nc3ccccc23)cc1", "growth inhibition": "-77% (inactive)"},
      {"smiles": "N#C/C(=C1C=C/C(=N\\O)C(Cl)=C\\1)c1ccccc1", "growth inhibition": "2% (inactive)"},
      {"smiles": "COc1ccc(C(=O)OCCc2ccccc2)cc1", "growth inhibition": "5% (inactive)"},
      {"smiles": "Cc1c2ccncc2c(C)c2c1oc1ccccc12", "growth inhibition": "5% (inactive)"},
      {"smiles": "CCCC#CCOC(=O)c1cc([N+](=O)[O-])cc([N+](=O)[O-])c1", "growth inhibition": "0% (inactive)"},
      {"smiles": "Nc1nc(Nc2ccccc2)nc(Nc2ccccc2)n1", "growth inhibition": "5% (inactive)"},
      {"smiles": "COc1ccc(/C=C2\\S/C(=N/Nc3nc(-c4ccccc4)cs3)NC2=O)cc1OC", "growth inhibition": "20% (inactive)"},
      {"smiles": "CC(O)CN1C(=O)c2cccc3cc([N+](=O)[O-])cc(c23)C1=O", "note": "(configuration not stated)", "growth inhibition": "2% (inactive)"},
      {"smiles": "COC1=C(N=[N+]=[N-])C(=O)c2ncccc2C1=O", "growth inhibition": "-2% (inactive)"},
      {"smiles": "CCN(CC)c1ccc(N=Nc2cc(S(=O)(=O)O)ccc2O)c(O)c1", "growth inhibition": "-15% (inactive)"},
      {"smiles": "O=C1C(C(O)(C(F)(F)F)C(F)(F)F)CCC1C(O)(C(F)(F)F)C(F)(F)F", "note": "(configuration not stated)", "growth inhibition": "4% (inactive)"},
      {"smiles": "CN(C)CCNC(=O)c1cccc2nc3c(ccc4ccccc43)nc12", "growth inhibition": "-2% (inactive)"},
      {"smiles": "O=S(=O)(CCC[C@H]1[C@@H](CCOCc2ccccc2)C2CCCN1O2)c1ccccc1", "note": "(some centres not stated)", "growth inhibition": "1% (inactive)"},
      {"smiles": "CCC(C)/C(C)=N/NC(N)=O", "note": "(configuration not stated)", "growth inhibition": "-2% (inactive)"},
      {"smiles": "CC1=Cc2ccc(C)cc2C(=O)C1=O", "growth inhibition": "18% (inactive)"},
      {"smiles": "C=Cc1c(C)c(O)cc2c1-c1ccc(O)c(C)c1CC2", "growth inhibition": "-21% (inactive)"},
      {"smiles": "NCC(O)CSCc1ccc(Cl)cc1", "note": "(configuration not stated)", "growth inhibition": "-2% (inactive)"},
      {"smiles": "C[n+]1c(-c2ccc(NC(=O)c3ccc(C(=O)Nc4ccc(-c5cn6ccccc6[n+]5C)cc4)cc3)cc2)cn2ccccc21", "growth inhibition": "-2% (inactive)"},
      {"smiles": "CNC(=O)OCc1c(COC(=O)NC)c(C)n(-c2ccc(Cl)c(Cl)c2)c1C", "growth inhibition": "-38% (inactive)"},
      {"smiles": "[O-]c1c2cc(-[n+]3c(-c4ccccc4)cc(-c4ccccc4)cc3-c3ccccc3)cc1COCCOCCOCCOCCOC2", "growth inhibition": "1% (inactive)"},
      {"smiles": "C[Si](C)(C)Cc1ccccc1C(=O)O", "growth inhibition": "1% (inactive)"}
    ]}
  ]
}
